Data on 8 compounds can be found in PubChem BioAssay (Tox21).

Records with an inconclusive call do not appear. A number with no mark means an inactive call. The source made the active and inactive calls. Unless noted, calls come from the whole dose curve.

Assay [1] in a line: qHTS assay to identify small molecule antagonists of the peroxisome proliferator-activated receptor delta (PPARd) signaling pathway - cell viability counter screen (AID 743213; active = well fitted curve in the direction sought with a large enough effect in the repeat runs; an effect the other way counts as inactive or inconclusive; note: nearly all actives have a fitted effect of over 50% in size). Put shortly: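 HEK293H cells with the PPARd UAS-bla reporter, co-treated 17 h at 37 C with compounds and L165041 (300 nM final), were lysed with CellTiter-Glo. Luminescence indicated viable cell content.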

In assay [2] the target is Peroxisome proliferator-activated receptor delta (Homo sapiens) (UniProt Q03181). As to the kind of experiment: qHTS assay to identify small molecule antagonists of the peroxisome proliferator-activated receptor delta (PPARd) signaling pathway (AID 743215; active = well fitted inhibition curve with a large enough effect in the signal ratio in the repeat runs, not every such curve was filed as active; the % refers to the signal ratio;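 note: cells stimulated with agonist L165041 at 300 nM final during compound exposure; series mostly up to about 62 µM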). Put shortly: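 PPARd-bla HEK293H cells (UAS-bla reporter) preincubated 5 h, then given compound plus 300 nM final L165041 agonist for 17 h at 37 C. Beta-lactamase activity read by LiveBLAzer B/G FRET substrate fluorescence after 2 h at room temperature.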

Assay [3] can be described thus: qHTS assay to identify small molecule agonists of the farnesoid-X-receptor (FXR) signaling pathway - cell viability counter screen (AID 743218; active = well fitted curve in the direction sought with a large enough effect in the repeat runs; an effect the other way counts as inactive or inconclusive; note: nearly all actives have a fitted effect of over 45% in size). In short, it runs like this: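 FXR-UAS-bla HEK 293T cells exposed to compounds for 16 h at 37C. Cytotoxicity read in the same wells by CellTiter-Glo luminescence after 30 min at room temperature, following the beta-lactamase FRET read.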

Assay [4] is described as follows: qHTS assay to identify small molecule antagonists of the farnesoid-X-receptor (FXR) signaling pathway - cell viability counter screen (AID 743221; active = well fitted cell-killing curve with a large enough effect in the repeat runs, not every such curve was filed as active; note: nearly all actives have a fitted effect of over 50% in size). In short, it runs like this:
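Quantitative HTS of the Tox21 10K library run in parallel with the beta-lactamase reporter read. HEK 293T cells carrying a UAS-driven bla reporter got compound and 50 uM CDCA (final) for 16 h; ATP-based luminescence followed.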

Assay [5] has as its target Vitamin D3 receptor (Homo sapiens) (UniProt P11473). Kind of assay: qHTS assay to identify small molecule agonists of the vitamin D receptor (VDR) signaling pathway (AID 743222). Put shortly: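 VDR-bla cells plated 4 h at 37 C, then exposed to compounds for 16 h at 37 C. Beta-lactamase reporter activity measured by fluorescence after 2 h room-temperature loading with LiveBLAzer B/G FRET substrate.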

The target is the same in assay [6]. As to the kind of experiment: qHTS assay to identify small molecule antagonists of the vitamin D receptor (VDR) signaling pathway (AID 743223; active = well fitted inhibition curve with a large enough effect in the signal ratio in the repeat runs, not every such curve was filed as active; the % refers to the signal ratio). In short, it runs like this:
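Fluorescence from LiveBLAzer B/G FRET substrate, read after 2 h at room temperature, reflects beta-lactamase reporter activity in VDR-bla cells treated 16 h at 37C with compounds and agonist 1alpha,25-dihydroxyvitamin D3 (3 nM final).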

Assay [7] can be described thus: qHTS assay to identify small molecule antagonists of the vitamin D receptor (VDR) signaling pathway - cell viability counter screen (AID 743225; active = well fitted curve in the direction sought with a large enough effect in the repeat runs; an effect the other way counts as inactive or inconclusive; note: nearly all actives have a fitted effect of over 50% in size). Put shortly:
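Cells (VDR-UAS-bla HEK 293T) are plated, rested 4 h at 37C, dosed with compound and 3 nM final 1-alpha,25-dihydroxy vitamin D3, and incubated 16 h. Viability is taken from CellTiter-Glo luminescence in the reporter wells.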

Assay [8] in a line: qHTS assay to identify small molecule agonists of the NFkB signaling pathway (AID 1159509; active = well fitted curve in the direction sought with a large enough effect in the signal ratio in the repeat runs, not every such curve was filed as active; the % refers to the signal ratio; note: series mostly up to about 61 µM). Put shortly:
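After overnight attachment, reporter cells received test compounds, DMSO or positive controls and were incubated 5 hr at 37 C. FRET substrate was then added for 1.5 hr at room temperature before dual-emission fluorescence reading.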

Assay [9] in a line: qHTS assay to identify small molecule agonists of the NFkB signaling pathway - cell viability counter screen (AID 1159515). Note: series mostly up to about 61 µM; nearly all actives have a fitted effect of over 55% in size. In short, it runs like this:
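NFkB-bla ME-180 cells, 2,000/well, plated overnight at 37 C; compound added for 5 hr at 37 C. Viability read in the same wells as the bla reporter, by CellTiter-Glo luminescence after 30 min at room temperature.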

Assay [10] is described as follows: qHTS assay to identify small molecule agonists of the endoplasmic reticulum stress response signaling pathway - cell viability counter screen (AID 1159517).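 Note: HeLa cells carrying an ER stress response element beta-lactamase reporter; series mostly up to about 61 µM; nearly all actives have a fitted effect of over 50% in size.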 Put shortly:
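Luminescence readout: CellTiter-Glo, 30 min RT, same wells as the ESRE-bla reporter read. HeLa ESRE-bla, 1,500 cells/well, o/n 37 C; cpd 5 hr 37 C/5% CO2.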

A short description of assay [11]: qHTS assay to identify small molecule antagonists of the retinoid-related orphan receptor gamma (ROR-gamma) signaling pathway - cell viability counter screen (AID 1159520; active = well fitted curve in the direction sought with a large enough effect in the repeat runs; an effect the other way counts as inactive or inconclusive; note: nearly all actives have a fitted effect of over 50% in size). Put shortly:
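Tet-on ROR gamma CHO cells (1,000/well) were plated 4 hr, given compounds in DMSO for 2 hr at 37 C, then induced with 1 uM final doxycycline for 16 hr. Viability was read as ATP by CellTiter-Glo luminescence after 30 min.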

For assay [12], the target named is Nuclear receptor ROR-gamma (Homo sapiens) (UniProt P51449). Kind of assay: qHTS assay to identify small molecule antagonists of the retinoid-related orphan receptor gamma (ROR-gamma) signaling pathway (AID 1159521; active = well fitted curve in the direction sought with a large enough effect in the repeat runs; an effect the other way counts as inactive or inconclusive). Put shortly: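 RORγ antagonism is scored from reduced reporter luminescence in Tet-on CHO cells. Induction used 1 uM final doxycycline hyclate for 16 h at 37 C, following a 2 h compound exposure.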

A short description of assay [13]: qHTS assay to identify small molecule agonists of the AP-1 signaling pathway - cell viability counter screen (AID 1159525). Note: nearly all actives have a fitted effect of over 55% in size. Put shortly:
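ME-180 AP-1-bla, 2500 cells/well, Opti-MEM + 0.5% dialyzed FBS; overnight 37 °C; cpd 15-pt titration, 5 h 37 °C; CellTiter-Glo 30 min RT; luminescence read; normalised to TOAB and DMSO controls.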

A short description of assay [14]: qHTS assay to identify small molecule agonists of the AP-1 signaling pathway (AID 1159526).
The nature of assay [15]: qHTS assay to identify small molecule agonists of the vitamin D receptor (VDR) signaling pathway - cell viability counter screen (AID 743224; active = well fitted curve in the direction sought with a large enough effect in the repeat runs; an effect the other way counts as inactive or inconclusive; note: nearly all actives have a fitted effect of over 50% in size; note: potency is the fitted concentration of half-maximal effect). In short, it runs like this:
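VDR-bla cells, 4 h after plating, exposed to compounds for 16 h at 37C; viability then read in the same wells as CellTiter-Glo luminescence after 30 min at room temperature, following the bla FRET read.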

Assay [16] concerns the target Retinoic acid receptor RXR-alpha (Homo sapiens) (UniProt P19793). As to the kind of experiment: qHTS assay to identify small molecule agonists of the RXR signaling pathway (AID 1159527). Note: nearly all actives have a fitted effect of over 35% in size. In short, it runs like this: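 qHTS of the Tox21 10K library in GeneBLAzer RXR-alpha HEK 293T cells carrying a beta-lactamase reporter […]; 16 hr treatment, 9-cis retinoic acid as agonist control, FRET read-out.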

Assay [17] deals with Peroxisome proliferator-activated receptor delta (Homo sapiens) (UniProt Q03181). Kind of assay: qHTS assay to identify small molecule agonists of the peroxisome proliferator-activated receptor delta (PPARd) signaling pathway (AID 743212). Put shortly:
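GeneBLAzer PPARd UAS-bla HEK293H cells (beta-lactamase reporter under UAS control), plated and rested 5 h at 37 C, then exposed to compounds in DMSO at 37 C; LiveBLAzer B/G FRET substrate added, 2 h room temperature, fluorescence read.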

In assay [18] the target is Bile acid receptor (Homo sapiens) (UniProt Q96RI1). Kind of assay: qHTS assay to identify small molecule antagonists of the farnesoid-X-receptor (FXR) signaling pathway (AID 743217; active = well fitted inhibition curve with a large enough effect in the signal ratio in the repeat runs, not every such curve was filed as active; the % refers to the signal ratio). In short, it runs like this: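 FXR-UAS-bla HEK 293T cells (beta-lactamase reporter) given compound plus chenodeoxycholic acid (50 uM final), 16 h at 37C. LiveBLAzer B/G FRET substrate added for 2 h at room temperature; fluorescence read.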

Assay [19] shares this target. Kind of assay: qHTS assay to identify small molecule agonists of the farnesoid-X-receptor (FXR) signaling pathway (AID 743220; active = well fitted activation curve with a large enough effect in the signal ratio in the repeat runs, not every such curve was filed as active; the % refers to the signal ratio). In short, it runs like this: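 Beta-lactamase reporter under UAS control in GeneBLAzer FXR HEK 293T cells (5000/well) measured with LiveBLAzer FRET substrate after 2 h at room temperature. Compound exposure lasted 16 h at 37C.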

Sequence of Bile acid receptor (Homo sapiens) (Q96RI1 whole entry, looked up): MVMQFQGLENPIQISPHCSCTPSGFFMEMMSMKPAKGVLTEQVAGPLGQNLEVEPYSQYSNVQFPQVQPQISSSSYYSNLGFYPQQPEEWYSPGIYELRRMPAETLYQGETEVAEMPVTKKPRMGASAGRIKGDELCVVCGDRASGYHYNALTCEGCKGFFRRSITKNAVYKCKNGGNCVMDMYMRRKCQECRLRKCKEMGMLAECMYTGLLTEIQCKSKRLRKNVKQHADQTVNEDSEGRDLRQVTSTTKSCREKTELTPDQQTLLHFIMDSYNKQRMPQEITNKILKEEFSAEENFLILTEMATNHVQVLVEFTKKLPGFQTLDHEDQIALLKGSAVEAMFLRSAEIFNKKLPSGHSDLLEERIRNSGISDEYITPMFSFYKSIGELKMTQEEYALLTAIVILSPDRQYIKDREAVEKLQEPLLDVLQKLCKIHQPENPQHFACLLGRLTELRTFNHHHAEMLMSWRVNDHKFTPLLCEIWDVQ
Sequence of Vitamin D3 receptor (Homo sapiens) (P11473 whole entry, looked up): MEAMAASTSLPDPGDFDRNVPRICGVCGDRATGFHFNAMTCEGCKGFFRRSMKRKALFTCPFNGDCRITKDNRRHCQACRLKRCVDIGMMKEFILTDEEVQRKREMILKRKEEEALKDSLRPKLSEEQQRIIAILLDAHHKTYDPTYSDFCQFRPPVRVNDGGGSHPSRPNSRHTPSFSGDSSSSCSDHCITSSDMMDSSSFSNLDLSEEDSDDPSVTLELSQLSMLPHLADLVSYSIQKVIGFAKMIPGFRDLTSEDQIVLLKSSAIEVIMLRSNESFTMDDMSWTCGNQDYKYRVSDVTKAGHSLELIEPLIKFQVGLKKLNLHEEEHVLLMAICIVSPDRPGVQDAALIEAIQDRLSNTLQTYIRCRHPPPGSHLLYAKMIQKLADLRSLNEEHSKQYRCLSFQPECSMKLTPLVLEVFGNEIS
Sequence of Retinoic acid receptor RXR-alpha (Homo sapiens) (P19793 whole entry, looked up): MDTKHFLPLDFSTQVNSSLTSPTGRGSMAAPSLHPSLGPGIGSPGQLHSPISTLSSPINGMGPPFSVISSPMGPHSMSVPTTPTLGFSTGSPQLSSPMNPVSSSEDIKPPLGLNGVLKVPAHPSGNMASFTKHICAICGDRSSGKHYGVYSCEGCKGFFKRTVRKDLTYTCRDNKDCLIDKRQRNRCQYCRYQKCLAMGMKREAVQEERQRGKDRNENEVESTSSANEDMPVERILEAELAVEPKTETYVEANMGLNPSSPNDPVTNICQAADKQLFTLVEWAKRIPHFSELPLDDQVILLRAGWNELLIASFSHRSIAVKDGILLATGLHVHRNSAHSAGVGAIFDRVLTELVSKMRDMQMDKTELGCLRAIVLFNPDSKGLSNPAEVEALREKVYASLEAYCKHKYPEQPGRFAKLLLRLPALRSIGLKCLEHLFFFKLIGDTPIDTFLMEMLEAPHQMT
Sequence of Peroxisome proliferator-activated receptor delta (Homo sapiens) (Q03181 whole entry, looked up): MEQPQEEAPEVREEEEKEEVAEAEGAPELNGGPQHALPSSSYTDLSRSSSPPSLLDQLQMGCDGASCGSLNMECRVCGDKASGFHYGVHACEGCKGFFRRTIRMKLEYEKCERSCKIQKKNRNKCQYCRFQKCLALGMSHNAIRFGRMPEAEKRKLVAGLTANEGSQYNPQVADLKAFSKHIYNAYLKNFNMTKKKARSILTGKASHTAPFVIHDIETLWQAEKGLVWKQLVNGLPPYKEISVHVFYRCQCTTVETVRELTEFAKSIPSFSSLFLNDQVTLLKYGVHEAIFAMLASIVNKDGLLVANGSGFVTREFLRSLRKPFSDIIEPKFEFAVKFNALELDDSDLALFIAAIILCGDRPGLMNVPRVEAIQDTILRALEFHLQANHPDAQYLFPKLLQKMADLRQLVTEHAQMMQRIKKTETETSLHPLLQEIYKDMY

Consider `CC1(C)CON(Cc2ccccc2Cl)C1=O`, for which the call in assay [1], in assay [2], in [4], in assay [5], in assay [6] and in [7] was inactive. Besides, the result in assay [8], in [9] and in assay [14] was inactive. In addition, the Potency entry in [3], in [10], in [11], in [12] and in [13] was “inactive” in each case.

As for `COC(=O)c1c(C(F)F)nc(C(F)(F)F)c(C2=NCCS2)c1CC(C)C`, the outcome in assay [1], in assay [2], in assay [4], in assay [5], in assay [6] and in [7] was inactive. The result in [8], in assay [9] and in [14] was inactive. Further, the Potency result in assay [15], in [10], in assay [11], in assay [13] and in [16] was “inactive” in each case.

For `O=C(O)c1cccc(Cl)c1`, the compound was called inactive in assay [17], in assay [1], in assay [2], in [19], in [4] and in [5]. For the same compound, the call in [6], in assay [7], in assay [8], in assay [9] and in assay [14] was inactive. In addition, the Potency result in assay [18], in assay [3], in assay [10], in assay [11], in assay [13] and in [16] was “inactive” in each case.

For `CC(CCc1ccccc1)NC(C)C(O)c1ccc(O)cc1` (stereo not given), the call in assay [17], in assay [1], in assay [4], in [5], in assay [7] and in [8] was inactive. Also, the compound was called inactive in [9]. For the same compound, the Potency entry in [3], in assay [15], in [10], in [11], in assay [12] and in assay [13] was “inactive” each time. Moreover, the Potency result in assay [16] was “inactive”.

For the compound `CCOC(=O)/C=C(C)/C=C/C[C@@H](C)CCCC(C)C`, the outcome in assay [17], in assay [19], in assay [4], in assay [7], in assay [8] and in [9] was inactive. In [14], the compound was classed as inactive. Moreover, in [15], the Potency was 34.7 µM (active). The Potency result in assay [10], in [11], in [13] and in assay [16] was “inactive” each time.

`CNC(=O)Oc1cccc(C(C)C)c1`: the result in assay [1], in assay [4], in [5], in [7], in assay [8] and in assay [9] was inactive. Further, the call in assay [14] was inactive. Besides, the Potency result in assay [3], in assay [15], in [10], in assay [11], in assay [12] and in [13] was “inactive” in each case.

On to `CCCSC(=O)Cl`, for which the compound was called inactive in assay [17], in assay [1], in [2], in [19], in assay [4] and in assay [5]. The compound was classed as inactive in [7], in assay [8], in assay [9] and in assay [14]. The Potency result in assay [18], in assay [3], in assay [15], in assay [10], in assay [11] and in assay [12] was “inactive” in each case. Moreover, the Potency result in [13] is “inactive”.

For `CCOP(=S)(OCC)SCSP(=S)(OCC)OCC`, the compound was called inactive in assay [17], in assay [1], in [2], in assay [4], in [5] and in assay [7]. Moreover, the compound was called inactive in assay [8] and in [9]. Besides, the Potency result in assay [3], in [15], in assay [10], in assay [11], in [12] and in [13] was “inactive” each time.
